# PubChem BioAssay AID1345085 (National Center for Advancing Translational Sciences (NCATS), 2018)
# Inconclusive results are not listed. Active and inactive are the calls of the source. The call rests on the fitted dose curve; in most records, active means well fitted cell-killing curve with a large enough effect; inconclusive means small, poorly fitted or top-dose-only effect, or effect the other way; inactive means no such curve, though single readings can be large or run the other way.
# Test system: SKOV3
# Experiment: Confirmatory qHTS for gynecologic anti-cancer compounds from libraries of approved drugs and bioactive compounds; further: nearly all actives have a fitted effect of over 55% in size
# Settings: gynecologic cancer cell panel viability, ATPlite luminescence, 48 h; series mostly up to 57.6 µM
# Procedure, shortened: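 IC50 values derive from an ATPlite ATP-content luminescence assay following 48 h treatment at 37 C. Each compound ran as an 11-concentration, threefold series (57.5 uM to 0.977 nM); HEK 293T served as control line for selectivity index.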
row,SMILES,outcome
1,CCC(=O)O[C@H]1CC[C@H]2[C@@H]3CCC4=CC(=O)CC[C@]4(C)[C@H]3CC[C@]12C,inactive
2,C=C(C)[C@H]1Cc2c(ccc3c2O[C@@H]2COc4cc(OC)c(OC)cc4[C@@H]2C3=O)O1,inactive
3,CCOc1ccccc1-n1c(C(C)N2CCN(C(=O)COc3ccc(Cl)cc3)CC2)nc2ccccc2c1=O (stereo not given),inactive
4,C[C@]12CC[C@H]3[C@@H](CCC4=CC(=O)CC[C@@H]43)[C@@H]1CC[C@@H]2OC(=O)CCc1ccccc1,inactive
5,O=C(O)Cc1ccccc1,inactive
